About 3,700 (7%) of roughly 53,000 sequences were called active.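 Rule for the calls: active = gene knockdowns whose robust z-score for IL-1 alpha signal is at least 2 or at most -2, so actives lie on both sides; inactive = the rest.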 Shown is part of a subset that was picked to be rich in actives.
experiment: Components of the Cytosolic LPS Sensing Pathway: Gene Identification via Genome-wide siRNA Screen; conditions: RAW264.7 macrophages, IL-1a HTRF, actives lie on both sides, screened at 100 nM (by protocol), cells primed 5 h with Pam3CSK4 first;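 note: robust z of the log signal after scaling to non-targeting control siRNA wells of the plate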
Summary of the method: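 Using IL-1a HTRF as read-out, the screen measured release from RAW264.7 cells after 48h siRNA knockdown (100 nM), 5 h Pam3CSK4 priming and 24 h cytosolic LipidA. Values were expressed relative to negative-control wells as robust z-scores.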

z-score, active:
GGACUUGGAAGUAAUUUUCTT against C230071H18Rik 2.06
GGCACGAUGGUUCAUCCUUTT against Plek2 -2.01
GGUGUUGAGUGCACUACUGTT against Nckap5l -2.2
GGCCUAAACACGGUUUUCATT against Ppm1n 3.72
CCGGUUUCAAAUUGCCACUTT against Psmb4 -2.73
GCAUCUCAAGACGAUGGAUTT against Akap8l 2.3
CCAGGCCAAAUCUCACAAUTT against A730008H23Rik -2.2
GCCCGUAUAGGUAUUGGUCTT against Mpg 2.06
GUUUUUCUGGGCAAUUUUATT against Olfr739 2.11
GGUUCUGAGUAUUUAAAGCTT against Nt5dc3 2.21
GUGUACGUCUGUUAACACATT against Dad1 -2.1
GGAGAGAAGAUCAUUUCAATT against Ncam2 2.38
GGAAAUUUGUAUCCCGAGUTT against Trp53 -2.14
GGCAUUUGACUUUAUUGCATT against Nit1 3.54
GGAAAGGAAUGUUCAAAUUTT against Psmb8 2.02
CCGUACAUCGAGAAAUACATT against Hal 2.36
CCACAUCUGAGACUAUUCATT against Crhr1 2.46
CGCAGUAGCGAAGAAUUACTT against Sel1l3 2.46
CGUGACCAUCAGGCUAAAGTT against Ecrg4 3.42
GGGUCCAGUAUCCAUCAAATT against Sf3a1 -2.7
UGUGGUGAACCCAAUGCACTT against Klk1b22 -3.28
CCUUAUUUUACGGAACUGCTT against Olfr1018 2.11

z-score, inactive:
GGAAGGACAAAGAAAGCCUTT against Fbxw4 -0.286
GGAACAUUUUGGAAAAGACTT against 1300017J02Rik -0.0855
GGAAAAUUCAGGAAGUUUGTT against Magi3 0.489
CCCUAUGCAAUAUCAAAAUTT against Hnrnpa1 1.22
GGGAGAAACCAUUUCAAGATT against Gm5084 0.0759
CGAUGCAAAAAGAAUAGACTT against Mark1 0.673
GCACCAUUUUAAGAUCUGCTT against Prr13 0.238
GCACUGCCAGAGGUUCUGUTT against U90926 -0.107
GCUGAUAAAUCUGAACUACTT against Dhrs7 1.15
GGUGAAAUGGAUCGUCCUCTT against Nme8 -0.926
CCGUUACCUUUUAAGCCUGTT against Socs6 -1.2
AGGCACGUCUGAUUGCAUGTT against LOC432823 0.578
GGCUUAAGGACAAGAAGAUTT against Gsn -0.747
GGUGAUCCUAAGAAAGUCCTT against Ireb2 1.07
GGAGAAGUCUUCAUUUGAATT against Tubgcp2 -0.331
CGUGGAGCUACCAUAUAGGTT against Mob3b 0.581
CCUCAUCGAAUUCGAUACCTT against Arrb2 -0.181
GGGUCCAUGAACUCAAGAUTT against Rrnad1 0.473
GCCUUAUUACUGACCUUUUTT against Smarcd2 1.77
GCCUCCUUUGCUUCAUUUCTT against Fcer1g 1.83
GGUGGAAUUAUGCAUGCUATT against Olfr1094 1.45
GCAGAUCAGUUGGUACAAGTT against Acss3 0.0616
GGACAAUUACAACACUCAATT against Ablim3 -0.00526
GGCUCUGGCCAUAUUUUGGTT against Olfr549 -1.44
GCAACGUGAAACAUAUUCUTT against Cpb1 1.69
GCACUUUCCUAAUGGUCCUTT against Ifnab 0.104
GGAUCCAGACACCUCAAGATT against Vxn 0.702
GGGAGUUCCAAUCAUUCUUTT against 2200002J24Rik 0.667
CCUACAAACCAGAAGAGGUTT against Akr1c19 0.285
GUAUUGUCAUCAUCAUUUCTT against Olfr910 0.115
GGCGAUCUUUGGAAUUAGATT against Ing3 0.209
GGCAAACCUGCUUCUGCUATT against Prss52 -1.27
GAUGUUUCAGAACAUUCUUTT against Cadps 0.436
GGUGAAGCUCACCAACAAUTT against Tbx20 0.301
CCCACGCUUAGCAAUAUCATT against Get3 -1.49
GGGCUCUUUAGUACUAGAATT against Spn -0.612
CCUGCAUUAUUUAUGAAAGTT against Mfap3l -0.449
CGUUUCCUGCUCAAAUCCUTT against Abhd2 -1.17
GCGGUGAUGAGAGAAACCATT against Zfp617 0.872
CCUCAAUCAAAAUGUAAGUTT against Atp6v0a2 0.456
GGACGAAAAGAAGUGUUUCTT against Lamb2 -0.103
CCCUAAGGAGUUUUGCGUUTT against Ikzf4 1.58
GGGAAUGCACUACAACUACTT against Chpf 1.16
GCAGUUACAGGAAAUCGAGTT against Cdr2 -0.746
GGGACCAUUCUGAAGAUGATT against Acot7 -1.76
CCAUAGUAUUGAUGUCUGCTT against Nat8f2 0.363
GCACAUGCAUGGCUCUAAGTT against Hinfp 0.779
GGCACCUAUGAGGUUCUAUTT against Sec16b -0.615
GGUUAUCCAACCUAGAAUATT against Tmlhe 0.74
GCUAACUGAGCUGCCGGAATT against Lrrn3 0.264
GGAGAAACUGAAACAAGCUTT against Gpc4 0.403
GGACGUAGCUAUGGAGGAUTT against 1810009A15Rik -1.83
GAGCUGGGAGGUUUCACAGTT against Tspo -1.42
GGACAGCUGUUUCAAUUCUTT against Il1rap -0.162
GCACUAGCAGGAUUCAUUGTT against Gabrb2 -1.25
GGUCUCAGACAAAGAUGAATT against Trmt10c -0.239
GGAAUUCCUUCACAUCUGGTT against Tc2n 0.4
GGACCUGACCUACUCGUGUTT against Rxrb -0.216
GGUAUAUGUCACCAUACUCTT against Phxr2 -1.99
GCUCACAACAUGAGAGUCATT against Atp6v0e -0.539
GCAUGCGACUCUGUUCUCGTT against Gtf2a2 -0.228
CCAUUAGCAAUGUGCUUCUTT against Unc13a 0.268
GUCCUGAAGAAGCUCAAGATT against Cartpt -0.513
GGAAAAUCCCUGUGUCCGATT against Spdye4a -1.34
GGAACUCUGUAGACAGAAUTT against Lpin1 0.705
GAUCUUAUAUGUUGGUGGUTT against Vmn1r29 -0.31
GCCAGGCAAAUUACAUCGCTT against Shroom1 0.303
GGCCUGUAAAAACUAUUGGTT against Mcpt4 0.122
GGACAAUGCUGUGACCUCUTT against Amn -0.949
GGUACAAAGACUGACGAGUTT against Gnptg 0.00278
GGGAACAGAAGUUGUGAGATT against Gulp1 1.5
GGUGGACAAGAUGAUGGAATT against Gps2 1.92
GGAGCCUCUAGGAAACAAATT against Slc28a3 0.309
GCUCUGAUGGUCUACUGCUTT against Rgs3 -0.347
CGGACUCACAGAGCUAAGATT against Tnp2 1.56
GGCAAAUUUUUGGAGAUGUTT against Hspa4 0.931
CCUCUGUUUGUGCGCCAUATT against Uqcrfs1 0.402
GCCAUAGCUAUUGUCAUUCTT against Mmp16 0.441
GUGGGAAAUCAGUAUUUCCTT against AI467606 1.23
GGAAGACAACAACCUAGAATT against Rpn1 -0.894
GGAUGUGCCUCGGUUGGAUTT against Gulo 0.663
GCAGGUGGUACGCAGACUATT against Ulk1 -0.0204
CCGCCUGGAUAAUUAUGAUTT against Cltc 0.309
GGUGAUGAAAAAGGACAGCTT against Oit1 0.0982
GGAUAAAGUUUAAGGAUGGTT against Vmn1r40 -0.43
GGAAGUGGCGAGGUUCUAUTT against Folr1 0.782
